# Test results as given in PubChem BioAssay (NCI).
# This is part of a sample that, as a whole, favours compounds with a hit. Of some 79,000 tested, about 15% had one in any assay. Values without a mark were called inactive. Calls of active or inactive are those of the source. No stated cut-off is given here; in the data, active means growth inhibition above about 70%; inactive means the rest.
# Assays:
# [1] = NCI Yeast Anticancer Drug Screen. Data for the rad50 strain (AID 155);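 further: 0% = growth of vehicle-only cultures of the same strain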; settings: S. cerevisiae rad50 strain growth inhibition; at 50.0 µM; stronger effect = higher value
# Method in brief: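 Compounds were tested on a yeast strain with an engineered DNA damage repair alteration; the reported value is growth inhibition normalised to vehicle treatment.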
# [2] = NCI Yeast Anticancer Drug Screen. Data for the mec2-1 strain (AID 157); settings: S. cerevisiae mec2-1 strain, at 50.0 µM, stronger effect = higher value
# Method in brief: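 Mutant yeast (mec2-1) grown with compound; growth inhibition relative to vehicle control reported.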
# [3] = NCI Yeast Anticancer Drug Screen. Data for the sgs1 mgt1 strain (AID 161);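 further: 0% = growth of cultures given vehicle only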; settings: S. cerevisiae sgs1 mgt1 strain, at 50.0 µM, stronger effect = higher value
# Method in brief: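 Compounds are added to genetically altered yeast, and growth is compared with cultures given vehicle alone to give percent inhibition.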
# [4] = NCI Yeast Anticancer Drug Screen. Data for the cln2 rad14 strain (AID 165);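 further: 0% = growth equal to vehicle treated cultures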; settings: S. cerevisiae cln2 rad14 strain, at 50.0 µM, stronger effect = higher value
# Method in brief: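 Readout is yeast growth inhibition versus vehicle-treated controls, using a strain with cln2 and rad14 alterations exposed to compound.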
# [5] = NCI Yeast Anticancer Drug Screen. Data for the bub3 strain (AID 167); settings: S. cerevisiae bub3 mutant strain, at 50.0 µM, stronger effect = higher value
# Method in brief: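 Growth of a checkpoint-deficient yeast mutant is measured after compound exposure. Values represent inhibition relative to vehicle.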
# [6] = NCI Yeast Anticancer Drug Screen. Data for the mlh1 rad18 strain (AID 175); settings: S. cerevisiae mlh1 rad18 strain growth inhibition; at 50.0 µM; stronger effect = higher value
# Method in brief: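 Genetically defined yeast (DNA repair-deficient) exposed to compounds; growth inhibition determined relative to vehicle.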
SMILES,growth inhibition [1],growth inhibition [2],growth inhibition [3],growth inhibition [4],growth inhibition [5],growth inhibition [6]
O=C(NCCCl)NCC1CCCO1 (configuration not stated),-9.35%,-1.25%,-13.8%,-48.9%,-4.75%,0.15%
CCCCCCCCCCCC(=O)Nc1ccc(N(C)C(C)=O)cc1,-14.4%,-3.95%,-9.1%,-1.35%,7.2%,-10.1%
CC1(C)CC(=O)C=C(NCCCCCCCCNC2=CC(=O)CC(C)(C)C2)C1,-0.25%,19.8%,5.7%,6.45%,5%,9.8%
C/C=N/Nc1ccccc1,24.8%,-1.4%,18.2%,32.9%,31.9%,30%
NCc1ccc2ccc3ccccc3c2c1,11.1%,-0.95%,-1.35%,11.2%,-4.45%,19.7%
CC(=O)OC(COC(c1ccccc1)(c1ccccc1)c1ccccc1)C(OC(C)=O)C(COC(c1ccccc1)(c1ccccc1)c1ccccc1)OC(C)=O (configuration not stated),-25.9%,-8.4%,-22.5%,-18.8%,-6.6%,-15.1%
COc1ccc(/C=N/NC(=O)c2ccc(N)cc2)cc1,-1.65%,3%,14.4%,-15.9%,22.4%,8.75%
Cc1cc(C)cc(OCCC(=O)O)c1,-1.4%,-16.6%,-10.4%,21.7%,2.95%,7.1%
CC1(c2ccccc2)CCCCC1OC(N)=O (configuration not stated),4.3%,-21.9%,-13.9%,27.5%,7.2%,-5.15%
CN1COc2c(ccc3c4c(ccc23)CN(C)CO4)C1,3.15%,17.9%,16.6%,-47%,1.75%,35.4%
O=C1CSC(c2ccc(Cl)cc2)N1c1ccc(-n2c(-c3ccccc3)nc3ccccc3c2=O)cc1 (configuration not stated),-3.65%,-12.2%,5.35%,-43.4%,-0.7%,14.8%
Cc1ccc(S(=O)(=O)OI(O)CC(F)(F)F)cc1,-39.1%,15.5%,-2.5%,-2.05%,6.5%,25.9%
Nc1ccccc1NC(=O)C(F)(F)F,-2.45%,-5.4%,3.3%,-8.4%,-8.75%,1.15%
O=C1CSC(c2ccc([N+](=O)[O-])cc2)N1c1nc(-c2ccc3c(c2)CCCC3)cs1 (configuration not stated),32.1%,2.85%,21.1%,9.3%,1%,31.5%
Cc1cc(C)c([N+](=O)[O-])cc1[N+](=O)[O-],7.5%,5.5%,9.45%,-1.25%,-3.4%,5.15%
C/C=C(\CC)C(C#N)O[Si](C)(C)C (configuration not stated),13.2%,4.4%,1.45%,6.5%,10%,-24.6%
NNC(=O)C(=O)NN,-24%,-16.4%,-1.85%,-27.7%,-1.75%,-20.6%
C[N+]1(C)C2C=CCC1CSC2 (configuration not stated),4.55%,0.15%,-3.8%,3.65%,2.75%,12.8%
N#CC12CCC(O)C(CC1)C2=O (configuration not stated),20.2%,0.85%,10.1%,15.2%,-4.25%,20.6%
CC[N+](CC)(CC)CCO,-11.6%,-23.6%,-10.9%,20.7%,-11.5%,-18.5%
COC(=O)c1cc(-c2ccc(OC)cc2)[nH]c(=O)c1C#N,20.2%,21.1%,31.2%,20.4%,26.1%,27.9%

SMILES,growth inhibition [1],growth inhibition [2],growth inhibition [3],growth inhibition [4],growth inhibition [5],growth inhibition [6]
CC(=O)Oc1cc(OC(C)=O)c(OC(C)=O)c2c1CCCC2,6.45%,14.8%,6.65%,-91.1%,16.4%,56.7%
O=C1OC(=O)C2C3CC(C4OC34)C12 (configuration not stated),-12.2%,29.3%,-3.55%,-20.8%,-9.9%,4.05%
CCOC1CCC(C(C)=O)C(C#N)(C#N)C1(C#N)C#N (configuration not stated),38.1%,-9.55%,-21.6%,-7.35%,-37.9%,-42.5%
CC(CC(=O)Nc1ccc(NC(=O)CC(C)N=NC(N)=S)cc1)N=NC(N)=S (configuration not stated),30.6%,3.95%,-5.35%,-27.2%,1.75%,14%
O=C(/C=C/c1ccccc1)NC(Cc1ccccc1)C(=O)O (configuration not stated),-21%,-11.4%,-8.25%,-5.55%,-14.1%,-12.2%
OCC1OC(n2cc3ccccc3n2)C(O)C1O (configuration not stated),3.55%,4.85%,-5.55%,-3.8%,5.65%,-8.45%
O=C(Nc1nc2ncn(CCNCc3ccccc3)c2c(=O)[nH]1)c1ccccc1,-7.75%,-22.8%,6.25%,10.6%,15.4%,24.6%
O=C1CSC(c2cccc(Cl)c2)N1CCN1C(=O)CSC1c1cccc(Cl)c1 (configuration not stated),-14.6%,9%,-2.55%,-20.8%,2.75%,-6.6%
CCC/C(=N/NC(N)=O)C1=CCCCC1,0.45%,-5.45%,-2.6%,-28.4%,-18.9%,3.4%
COc1cc(/C=C2/C(=O)N=C(NC(C)=O)N2C)ccc1OC(C)=O,-35.9%,-2.55%,-14.7%,6.35%,5.55%,-37.1%
CCOC(=O)c1ccc(CSc2ccc(OC)cc2)cc1,86.9% (active),75.7% (active),86.4% (active),76.5% (active),80.5% (active),78.6% (active)
CC1C=CC(C)N(c2nnnn2C)N1c1nnnn1C (configuration not stated),-11.6%,9.75%,14.9%,-6.3%,-2.6%,-3.9%
CN(C)S(=O)(=O)C1(c2ccccc2)CCCC1,15.1%,9.85%,6.2%,-1.5%,-7%,1.9%
COC(=O)c1cc(-c2ccc(F)cc2)[nH]c(=O)c1C#N,6.3%,-10.4%,15.3%,13.4%,-25.8%,16.6%
CCCCCCCCC(CO)CCCCCC (configuration not stated),15.9%,-1.05%,31.4%,1.65%,-6.4%,9.15%
O=C1CCSc2c(cnc3ccccc23)N1,-17.1%,-12.4%,-26.4%,-18.1%,-18.6%,-46.8%
O=C(O)C(CSC(c1ccccc1)(c1ccccc1)c1ccccc1)Nc1ccccc1[N+](=O)[O-] (configuration not stated),99% (active),99.2% (active),99.4% (active),98% (active),98.3% (active),99.2% (active)
COc1ccc(N=C2C(=Nc3ccc(OC)cc3)N(S(=O)(=O)c3ccccc3)C(=S)N2c2ccc(OC)cc2)cc1,-11.8%,-35%,-35.5%,-23.9%,0.2%,-26.1%
COc1cccc2c(NCCCCCO[N+](=O)[O-])cc[n+](C)c12,25.7%,-24.4%,9.85%,8.7%,16.6%,29.1%
CCC1CCC(=O)NC1=O (configuration not stated),-10.3%,-1.15%,11.7%,-7.75%,-9.6%,1.5%
COc1c(NC(=O)c2ccccc2Cl)cccc1[N+](=O)[O-],-1%,1.3%,13.8%,-6.75%,16.9%,20.2%
